Assay results reported in PubChem BioAssay AID743463 (Broad Institute, 2014).
The other results are listed elsewhere or left out. Results filed as inconclusive are left out. Unmarked numbers belong to inactive results.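 The calls were made as follows: active = dose curves showing G6PC suppression whose half-maximal dose is at most twice the top valid dose; inconclusive = flat curves with moderate negative activity, or unreliable fits; inactive = the rest.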

Test: hepatocyte G6PC expression decrease – cell-based, hepatocytes, RT-qPCR, cherry-picked samples, PGC-1a acetylation activator project, dose response (AID 743463);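 also: G6PC expression relative to GAPDH housekeeping gene as delta delta Ct; 0% = median of neutral control wells and 100% = median of positive control wells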
Conditions: primary mouse hepatocytes, G6PC mRNA qPCR, forskolin; series mostly up to 26 µM; G6PC suppression (normalized activity, % of positive control; higher = more suppression): at the top concentration

| SMILES | G6PC suppression (normalized activity, % of positive control; higher = more suppression) |
| --- | --- |
| COc1ccc(-n2nnnc2CNC(=O)c2ccc3ccccc3c2)cc1 | 340% |
| CCOc1ccccc1CN1CCN(C2CCC2)CC1CCO (stereo not given) | 0.835% |
| Cc1ccc(OCC(=O)NCCCNC(=O)c2cccnc2)cc1C | 43.4% |
| CCCCC(=O)Nc1ccc(C(=O)NCCCn2ccnc2)cc1 | 15.2% |
| Cc1ccc(S(=O)(=O)Nc2ccc3c(c2)C(=O)N([C@@H](C)CO)C[C@@H](C)[C@H](CN(C)C(=O)Nc2cccc4ccccc24)OCCCC[C@H](C)O3)cc1 | 10.1% |
| O=C(NCCC1CCCCN1S(=O)(=O)c1cccs1)C(=O)Nc1ccc(F)cc1F (stereo not given) | -32.6% |
| COc1ccc(Nc2nnc(C)c3ccccc23)cc1 | 34.4% |
| Cc1cc(C(=O)NNS(=O)(=O)c2ccccc2C(F)(F)F)nn1C(C)(C)C | -16.2% |
| CCOC(=O)c1c(NC(=O)CSc2cn(CC)c3ccccc23)sc2c1CCC2 | -7.69% |
| CCOC(=O)c1c(-c2ccc(C)cc2C)csc1NC(=O)CSc1nnnn1C | -2.87% |
| CC(C)CCNc1nc(N2CCCC2)c2c(c1C#N)CCN(C)C2 | 120% |
| CCC(C)(C)n1nnnc1C(c1ccccc1OC)N1CCSCC1 (stereo not given) | -37.1% |
| O=S(=O)(NCc1ccccc1Br)c1ccccc1Br | 38.2% |
| O=C(NCc1ccccc1)C(c1ccccc1)N(C(=O)c1csnn1)c1ccc(F)cc1 (stereo not given) | 51% [at 8 µM] |
| Cc1cc(C)c2c(-n3cccc3)c(C(=O)NNS(=O)(=O)c3ccc(F)cc3)sc2n1 | 18% |
